An excerpt weighted towards active compounds, which were near 1.3% of everything screened.
RN4220 kill – growth inhibition of S. aureus RN4220, primary screen, OD600 | 16 h | inhibition, % (test concentration not listed) | 330,000 compounds, 0.33% hits; in the data active means inhibition above about 85%
CCHF vOTU inh – CCHFV vOTU protease inhibitors, primary screen, biochemical, Pep-AMC substrate, fluorescence; 370,000 compounds, 0.55% hits; Crimean-Congo hemorrhagic fever virus L polyprotein viral ovarian tumor (vOTU) protease …; AID 651958, 2012; inhibition, % at 11.5 µM; in the data active means inhibition above about 30%
MazEF act – activators of E. coli MazEF toxin-antitoxin RNase, primary screen, biochemical, fluorescence, uHTS; FAM/BHQ RNA-DNA oligo cleavage fluorescence, 5 h; Endoribonuclease toxin MazF (Escherichia coli (strain K12)), P0AE70; activation, % at 20 µM; AID 504720, 2011; 350,000 compounds, 0.32% hits; in the data active means activation above about 50%
Target sequence (P0AE70 whole entry, looked up): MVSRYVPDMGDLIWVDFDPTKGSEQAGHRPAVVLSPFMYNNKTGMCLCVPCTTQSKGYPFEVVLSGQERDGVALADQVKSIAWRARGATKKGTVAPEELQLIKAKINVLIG
Mtb betalactam – beta-lactam sensitization of Mtb H37Rv, H37Rv; inhibition, % at 25 µM; M. tuberculosis H37Rv growth with meropenem, percent inhibition; 330,000 compounds, 0.27% hits; call rule not given here;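 further: growth measured after seven days incubation then overnight dye step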
3CLpro inhibitor – SARS-CoV 3CLpro protease inhibitors, primary screen, biochemical, quenched FRET | recombinant SARS-CoV 3CLpro, quenched FRET peptide cleavage | inhibition, % at 6 µM | 290,000 compounds, 0.14% hits; in the data active means inhibition above about 12%
Sa ugtP lethal – growth inhibition of ugtP-null S. aureus, primary screen, RN4220 ugtP deletion, OD600 | 16 h | 330,000 compounds, 0.54% hits | growth inhibition, % (no concentration beside the values); in the data active means growth inhibition above about 68%
Numbers stand for hits; 0 = inactive; ? = inconclusive; - = no result shown; + = active, no number.

SMILES | RN4220 kill | CCHF vOTU inh | MazEF act | Mtb betalactam | 3CLpro inhibitor | Sa ugtP lethal
Cc1cc(=O)oc2cc(OC(=O)CCN3C(=O)c4ccccc4C3=O)ccc12 | 0 | 0 | 0 | 0 | 0 | 0
O=C(NC(=S)Nc1ccc2c(c1)OCO2)c1ccc(Cl)cc1 | 0 | 0 | 0 | 0 | 0 | 88
COc1ccc(Cl)cc1CN1CCN(c2nc(C)cc(C)c2C#N)CC1 | 99 | 0 | 0 | 0 | 0 | 100
COC(=O)c1sc(C(C)(C)C)cc1CS(=O)(=O)c1ccc(Cl)cc1 | 0 | 0 | 0 | 0 | 0 | 0
Cc1csc(NC(=O)C2CC(=O)N(c3ccc4c(c3)OCCO4)C2)n1 (configuration not stated) | 0 | 0 | 0 | 0 | - | 0
NC(=O)c1cc2ccc(O)cc2oc1=NCc1ccccc1 | 0 | 0 | 785 | 0 | 0 | 0
CC1(C)Oc2ccc(C#N)cc2C(N2CCCC2=O)C1O (configuration not stated) | 0 | - | - | - | - | 0
Brc1ccc(-c2ccc(C=NNc3nc4ccccc4[nH]3)o2)cc1 | 86 | - | - | - | - | 0
Nc1nnnn1CC(=O)NN=Cc1ccccn1 | 0 | - | - | - | - | 0
Cc1ccc(NC(=O)C(OC(=O)c2ccc(C=O)cc2)c2ccccc2)cc1Cl (configuration not stated) | 0 | - | 0 | 0 | 0 | 90
COc1ccc(Cc2nc3ccccc3n2CC(=O)NN=Cc2ccc(O)cc2)cc1OC | 0 | - | - | - | - | 0
CC[C@@]12C(=O)N(c3ccc(OC)cc3)C(=O)N1C(c1ccc(Cl)cc1)C1C(=O)N(C3CCCCC3)C(=O)C12 (some centres not stated) | 0 | - | - | - | - | 0
CCOC(=O)CSc1nc(C(C)C)nc2sc(C)c(C)c12 | 0 | 0 | 0 | 0 | 0 | 89
Cc1ccc(S(=O)(=O)NN=Cc2c(F)cccc2Cl)cc1 | 0 | - | - | - | - | 0
S=C(NN=Cc1ccc2ncccc2c1)Nc1ccccc1 | 0 | - | - | - | - | 0
Cc1ccc(Cn2cccc(-c3nc4ccccc4s3)c2=O)cc1 | 0 | 0 | 74 | 0 | 0 | 0
O=C(C=Cc1c(Cl)nc2ccccn12)N1CCN(c2ccccc2F)CC1 | 0 | - | - | - | - | 0
COc1ccc(C=NNC(=O)c2nnn(-c3nonc3N)c2-c2cccc(OC)c2)cc1 | 0 | - | - | - | - | 0
COc1ccc(-c2ccc(C3C4C=CCC[C@@]4(C)C(=O)N3Cc3ccccc3)c(F)c2)cc1OC (some centres not stated) | 0 | - | - | - | - | 0
Cc1cccc(C2(c3cccc(C)c3)OC(=O)c3ccccc32)c1 | 0 | 0 | 0 | 0 | 0 | 82
Cc1ccc(OCC(=O)Nc2ccc(Cl)cc2C(=O)c2ccccc2)cc1 | 0 | 0 | 0 | 0 | 0 | 0
Cn1cccc1/C=C1\SC(=O)N(c2ccccc2)C1=O | - | 0 | 88 | 0 | 0 | -
Fc1ccccc1-c1ccc(C=NNc2nc3ccccc3[nH]2)o1 | 0 | - | - | - | - | 0
CCOC(=O)C(O)(c1ccc(NC(=S)NC(=O)c2ccc(Cl)cc2Cl)cc1)C(F)(F)F (configuration not stated) | 0 | 0 | 0 | 0 | 0 | 84
COc1ccc(-c2nnc(NC(=O)c3ccc(S(=O)(=O)N(C)CC4CCCO4)cc3)o2)c(OC)c1 (configuration not stated) | 0 | 0 | 0 | ? | 0 | 100
SMILES | RN4220 kill | CCHF vOTU inh | MazEF act | Mtb betalactam | 3CLpro inhibitor | Sa ugtP lethal
CC(C)C(=O)Nc1cccc(NC(=S)NC(=O)c2ccc(Cl)cc2)c1 | 0 | 0 | 0 | 0 | 0 | 83
CC(=O)N(C)C1=C(N2CCOCC2)C(=O)c2ccccc2C1=O | 0 | - | 0 | 0 | 0 | 0
COCCN(C(=O)Cn1nnc2ccccc21)C(C(=O)NC1CCCCC1)c1ccc(OC)cc1OC (configuration not stated) | 0 | 0 | 0 | 0 | 0 | 0
CCOc1cc(CNc2ccc3cn[nH]c3c2)ccc1OC | 0 | 59 | 0 | 0 | 0 | 0
CCn1nc(C)c(Br)c1C(=O)Sc1ccccc1Cl | 0 | 0 | 0 | 0 | 0 | 87
COc1ccc(C)cc1Nc1n[n+](-c2ccccc2)c(-c2cc([N+](=O)[O-])cc(OC)c2O)s1 | 0 | - | 445 | 0 | 0 | 0
COC(=O)C(O)(c1ccc(NC(=S)NC(=O)c2ccc(Cl)cc2Cl)cc1)C(F)(F)F (configuration not stated) | 0 | 0 | 0 | 0 | 0 | 86
CCOC(=O)c1c(C)[nH]c(C(=O)OCC(=O)N(C)CC(=O)Nc2ccccc2Cl)c1C | - | 0 | 0 | 0 | - | -
O=C(Sc1ccc(Cl)cc1)c1ccccn1 | 0 | 0 | 0 | 0 | - | 84
Cc1ccc(S(=O)(=O)N2C(c3ccc(Cl)c(Cl)c3)CC=C(C(=O)O)C2c2ccccc2)cc1 (configuration not stated) | 0 | - | - | - | - | 90
CCOc1cc(C=O)c(Br)cc1OC1CCCC1 | 0 | 0 | 0 | 0 | 0 | 87
CN(C)c1ccc(/C=N/NC(=O)Cn2nnc3ccccc32)cc1 | - | 0 | 0 | 0 | 0 | -
Cc1ccc(C(=O)N2CCN(c3ccc(NC(=O)c4cccnc4)cc3)CC2)cc1 | 0 | 0 | 0 | 0 | 0 | 0
CC1CN(C(C)CO)C(=O)c2cccc(NC(=O)CCC(F)(F)F)c2OC1CN(C)S(=O)(=O)c1cccs1 (configuration not stated) | 0 | - | - | - | - | 0
COCCn1c(-c2ccc(-c3ccc([N+](=O)[O-])cc3Br)o2)nc2c1c(=O)[nH]c(=O)n2CC(C)C | 0 | 0 | 98 | 0 | 0 | 0
Nc1c(C(=O)Nc2ccc(Cl)c(C(=O)O)c2)sc2nc3c(cc12)CCCC3 | 0 | 0 | 0 | 0 | 0 | 0
O=C(CC(=O)c1ccccc1O)c1cccc(F)c1 | 0 | - | 0 | 0 | 0 | 96
CCOC(=O)c1c(/N=C/C2C(=O)NC(=O)NC2=O)sc2c1CCC2 | - | 0 | 123 | 0 | 0 | -
Cc1c2ccccc2nc2c(F)c(NCCO)c(F)c(F)c12 | 0 | 0 | 63 | 0 | 0 | 0
CN1CCN(c2ccc(NC(=O)c3ccc([N+](=O)[O-])o3)cc2Cl)CC1 | 99 | 0 | 0 | 0 | 0 | 101
COc1ccc(OC)c(C=NNC(=O)CN2CCSCC2)c1 | 0 | - | - | - | - | 0
CCCCN1C(=O)C(NC(C)=O)c2cc(Br)ccc21 (configuration not stated) | 0 | 0 | 0 | 0 | 0 | 0
CCN1C(=O)C2C(c3ccc(C)cc3)N3C(=O)N(c4ccc(OC)cc4)C(=O)[C@@]3(CC)C2C1=O (some centres not stated) | 0 | - | - | - | - | 0
Cn1ncc(N=Cc2c(O)ccc3ccccc23)c1C(=O)Nc1cccc(Cl)c1 | 0 | 0 | 360 | 0 | 0 | 0
CCOC(=O)/C(=C\C=C1/Sc2cc(OCC)c(OCC)cc2N1CC)C(C)=O | 0 | 0 | 272 | 0 | 0 | 0
SMILES | RN4220 kill | CCHF vOTU inh | MazEF act | Mtb betalactam | 3CLpro inhibitor | Sa ugtP lethal
O=C(CCSc1ccc(Cl)cc1)c1ccco1 | 0 | 0 | 0 | 0 | 0 | 84
CCCC12CN3CCN(CC(C3)C1=NNC(=O)c1ccc(C(C)(C)C)cc1)C2 | 0 | - | - | - | - | 0
N#C/C(=C\c1ccco1)C(=O)NCC1CCCO1 (configuration not stated) | 0 | 36 | 0 | 0 | 0 | 0
O=c1cc(N=Nc2ccc(Cl)cc2)[nH]c(=O)[nH]1 | 100 | 0 | 0 | 0 | 0 | 100
CC(=O)Nc1ccc(C(=O)CSc2cc(C)c3cccc(C)c3n2)cc1 | 0 | 0 | 78 | 0 | 0 | 0
COc1ccccc1NS(=O)(=O)c1cccc(C(=O)NN=C(C)c2ccncc2)c1 | 0 | - | - | - | - | 0
